Holding throughout (experiment): DAPPL (digital affinity profiling via proximity ligation, sequencing); 10 mM Tris-HCl pH 7.5, 50 mM NaCl, 1 mM DTT, 4% glycerol, room temperature, 30 min; GST-TFs on glutathione beads, 16-mer random dsDNA library, 0.1% formaldehyde crosslink after washing; high values mean tight binding
Conditions in all cases: protein: recombinant; tags: N-terminal GST; dsDNA, one strand shown

Assay [1] concerns the target T1, FLI1 (Homo sapiens, UniProt Q01543 1-452).
T1 sequence: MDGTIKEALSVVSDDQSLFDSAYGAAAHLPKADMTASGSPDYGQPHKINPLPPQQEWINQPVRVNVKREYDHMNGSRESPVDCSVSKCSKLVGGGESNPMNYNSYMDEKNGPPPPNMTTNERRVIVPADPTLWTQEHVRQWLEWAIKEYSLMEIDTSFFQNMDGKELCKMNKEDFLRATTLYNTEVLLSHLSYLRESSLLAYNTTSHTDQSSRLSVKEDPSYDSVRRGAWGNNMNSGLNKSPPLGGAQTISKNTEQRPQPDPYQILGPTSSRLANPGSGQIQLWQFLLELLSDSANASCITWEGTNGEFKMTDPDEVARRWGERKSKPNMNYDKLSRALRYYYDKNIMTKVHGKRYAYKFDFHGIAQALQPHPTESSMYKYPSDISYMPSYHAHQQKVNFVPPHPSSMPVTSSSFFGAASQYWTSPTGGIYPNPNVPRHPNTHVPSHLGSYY
The method in brief:
(§1)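 A tag-only sample was pooled with DNA-barcoded human transcription factors that had been expressed in yeast as GST fusions and captured on glutathione beads. The pools were incubated for 30 min at room temperature with 200 nmole of a random double-stranded 16-mer DNA library in Tris/NaCl/DTT/glycerol buffer, then washed, crosslinked with 0.1% formaldehyde, proximity-ligated (BsaI/T4 ligase, 1 h, 37 °C), PCR-amplified and sequenced on an Illumina NextSeq500. Binding signal is each hexamer's read frequency for a factor divided by its frequency for the tag-only sample.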

The target in assay [2] is T2, ELK1 (Homo sapiens, UniProt P19419 1-428).
T2 sequence: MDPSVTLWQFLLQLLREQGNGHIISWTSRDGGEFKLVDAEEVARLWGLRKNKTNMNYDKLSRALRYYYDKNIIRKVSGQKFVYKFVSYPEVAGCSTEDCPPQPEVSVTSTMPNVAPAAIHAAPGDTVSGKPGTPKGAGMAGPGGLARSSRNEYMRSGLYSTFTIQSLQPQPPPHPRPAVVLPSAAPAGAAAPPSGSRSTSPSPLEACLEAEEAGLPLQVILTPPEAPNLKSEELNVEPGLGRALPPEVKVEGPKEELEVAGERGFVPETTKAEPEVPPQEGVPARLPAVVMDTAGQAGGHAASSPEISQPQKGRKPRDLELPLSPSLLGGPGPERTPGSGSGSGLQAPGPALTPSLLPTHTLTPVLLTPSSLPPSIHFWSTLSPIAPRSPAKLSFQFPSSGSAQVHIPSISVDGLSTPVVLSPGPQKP
The procedure, abridged:
as §1

Assay [3] has as its target T3, GABPA (Homo sapiens, UniProt Q06546 1-454).
T3 sequence: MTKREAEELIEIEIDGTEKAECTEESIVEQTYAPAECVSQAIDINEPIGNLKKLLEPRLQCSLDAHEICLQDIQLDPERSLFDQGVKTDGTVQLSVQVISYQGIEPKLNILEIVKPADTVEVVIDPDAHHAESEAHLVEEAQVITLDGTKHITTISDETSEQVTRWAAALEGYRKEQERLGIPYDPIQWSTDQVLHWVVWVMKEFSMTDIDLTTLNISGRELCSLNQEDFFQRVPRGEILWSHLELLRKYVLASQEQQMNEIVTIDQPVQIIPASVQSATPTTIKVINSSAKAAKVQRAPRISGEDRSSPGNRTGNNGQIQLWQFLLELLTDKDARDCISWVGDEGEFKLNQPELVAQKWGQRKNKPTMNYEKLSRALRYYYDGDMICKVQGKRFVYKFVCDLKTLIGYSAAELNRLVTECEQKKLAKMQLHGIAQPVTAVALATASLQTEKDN
The method in brief:
as §1

Assay [4] has as its target T4, ERG (Homo sapiens, UniProt P11308 1-479).
T4 sequence: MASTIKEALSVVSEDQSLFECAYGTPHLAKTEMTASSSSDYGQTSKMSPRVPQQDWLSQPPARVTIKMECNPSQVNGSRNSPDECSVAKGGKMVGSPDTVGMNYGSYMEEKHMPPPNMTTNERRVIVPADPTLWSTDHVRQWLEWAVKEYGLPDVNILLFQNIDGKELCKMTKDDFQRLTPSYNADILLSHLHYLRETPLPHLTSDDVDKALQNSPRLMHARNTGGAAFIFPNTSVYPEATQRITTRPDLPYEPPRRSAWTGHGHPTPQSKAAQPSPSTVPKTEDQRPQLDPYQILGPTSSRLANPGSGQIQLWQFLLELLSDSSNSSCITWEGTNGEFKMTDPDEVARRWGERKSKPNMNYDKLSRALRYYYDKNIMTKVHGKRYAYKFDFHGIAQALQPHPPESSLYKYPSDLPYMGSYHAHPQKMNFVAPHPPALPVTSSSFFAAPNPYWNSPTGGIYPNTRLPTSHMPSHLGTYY
The method in brief:
as §1

The target of assay [5] is ELF1 (Homo sapiens, UniProt P32519 1-619). The method in brief:
as §1

Assay [6] has as its target T5, EHF (Homo sapiens, UniProt Q9NZC4 1-300).
T5 sequence: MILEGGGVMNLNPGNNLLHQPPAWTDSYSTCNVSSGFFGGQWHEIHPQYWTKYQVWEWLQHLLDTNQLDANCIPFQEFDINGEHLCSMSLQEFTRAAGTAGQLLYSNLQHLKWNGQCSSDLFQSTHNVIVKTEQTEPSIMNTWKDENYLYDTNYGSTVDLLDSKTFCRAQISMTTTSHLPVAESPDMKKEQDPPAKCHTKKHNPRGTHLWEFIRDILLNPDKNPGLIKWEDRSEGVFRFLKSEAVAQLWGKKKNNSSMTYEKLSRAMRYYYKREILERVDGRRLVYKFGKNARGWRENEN
The method in brief:
as §1

Assay [7] addresses SPI1 (Homo sapiens, UniProt P17947 1-270). The procedure, abridged: as §1
For assay [8], the target named is SPIB (Homo sapiens, UniProt Q01892 1-262). The procedure, abridged:
as §1

Assay [9] deals with T6, FEV (Homo sapiens, UniProt Q99581 1-238).
T6 sequence: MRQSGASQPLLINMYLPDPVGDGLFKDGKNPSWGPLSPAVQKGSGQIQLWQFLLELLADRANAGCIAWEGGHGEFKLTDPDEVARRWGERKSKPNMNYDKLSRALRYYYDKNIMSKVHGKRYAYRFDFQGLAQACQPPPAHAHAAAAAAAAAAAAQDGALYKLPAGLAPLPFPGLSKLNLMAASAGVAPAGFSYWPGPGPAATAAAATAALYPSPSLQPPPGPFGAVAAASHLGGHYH
The procedure, abridged:
as §1

Assay [10] addresses ETV5 (Homo sapiens, UniProt P41161 1-510). The procedure, abridged: as §1
The target of assay [11] is T7, SPIC (Homo sapiens, UniProt Q8N5J4 1-248).
T7 sequence: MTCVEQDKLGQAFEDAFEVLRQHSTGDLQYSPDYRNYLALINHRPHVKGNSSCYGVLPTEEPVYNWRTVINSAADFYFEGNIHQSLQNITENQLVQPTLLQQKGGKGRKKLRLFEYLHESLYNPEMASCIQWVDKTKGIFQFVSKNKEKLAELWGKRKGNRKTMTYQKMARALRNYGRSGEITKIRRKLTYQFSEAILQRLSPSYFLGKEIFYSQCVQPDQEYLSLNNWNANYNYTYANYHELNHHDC
The procedure, abridged: as §1

The target in assay [12] is ETV1 (Homo sapiens, UniProt P50549 1-477). The procedure, abridged:
as §1

Assay [13] concerns the target T8, ERF (Homo sapiens, UniProt P50548 1-548).
T8 sequence: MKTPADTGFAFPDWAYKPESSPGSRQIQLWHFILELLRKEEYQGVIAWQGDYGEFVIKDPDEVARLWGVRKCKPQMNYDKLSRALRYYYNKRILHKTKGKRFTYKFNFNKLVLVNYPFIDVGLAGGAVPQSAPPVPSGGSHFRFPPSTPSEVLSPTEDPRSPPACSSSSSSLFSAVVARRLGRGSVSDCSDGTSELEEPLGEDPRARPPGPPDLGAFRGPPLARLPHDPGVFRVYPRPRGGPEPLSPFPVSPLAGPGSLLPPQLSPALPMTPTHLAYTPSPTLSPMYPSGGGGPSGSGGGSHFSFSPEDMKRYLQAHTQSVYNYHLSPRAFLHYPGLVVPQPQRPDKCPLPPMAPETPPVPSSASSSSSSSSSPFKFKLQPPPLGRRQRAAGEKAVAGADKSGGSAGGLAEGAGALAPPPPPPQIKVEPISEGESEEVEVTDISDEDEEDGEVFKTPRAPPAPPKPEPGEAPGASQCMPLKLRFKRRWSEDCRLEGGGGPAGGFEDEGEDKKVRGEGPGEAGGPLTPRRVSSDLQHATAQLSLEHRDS
The procedure, abridged:
as §1

For assay [14], the target named is T9, ETV3L (Homo sapiens, UniProt Q6ZN32 1-361).
T9 sequence: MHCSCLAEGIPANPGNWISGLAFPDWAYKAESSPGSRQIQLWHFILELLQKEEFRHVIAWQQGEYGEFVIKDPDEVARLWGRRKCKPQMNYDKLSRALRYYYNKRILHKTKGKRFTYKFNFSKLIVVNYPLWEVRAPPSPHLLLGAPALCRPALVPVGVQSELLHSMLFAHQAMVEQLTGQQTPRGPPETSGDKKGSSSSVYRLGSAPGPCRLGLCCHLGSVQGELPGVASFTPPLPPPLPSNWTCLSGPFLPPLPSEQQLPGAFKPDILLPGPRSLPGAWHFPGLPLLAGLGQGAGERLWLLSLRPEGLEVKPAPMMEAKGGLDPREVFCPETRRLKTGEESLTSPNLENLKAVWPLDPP
The procedure, abridged: as §1

The target in assay [15] is T10, ETS2 (Homo sapiens, UniProt P15036 1-469).
T10 sequence: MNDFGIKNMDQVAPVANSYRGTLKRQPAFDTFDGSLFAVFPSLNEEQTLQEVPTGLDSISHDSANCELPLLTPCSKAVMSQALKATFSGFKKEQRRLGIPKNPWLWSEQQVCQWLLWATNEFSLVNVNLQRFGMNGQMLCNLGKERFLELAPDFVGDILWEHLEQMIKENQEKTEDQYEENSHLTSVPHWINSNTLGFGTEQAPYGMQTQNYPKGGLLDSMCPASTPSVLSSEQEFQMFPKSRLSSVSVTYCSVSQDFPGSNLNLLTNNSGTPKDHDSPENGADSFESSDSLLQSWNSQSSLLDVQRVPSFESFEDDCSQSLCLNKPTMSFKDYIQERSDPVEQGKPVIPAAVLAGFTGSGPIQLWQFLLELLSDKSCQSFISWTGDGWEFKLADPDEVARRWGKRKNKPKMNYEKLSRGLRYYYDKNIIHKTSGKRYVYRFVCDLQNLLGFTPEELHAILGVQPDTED
The method in brief:
as §1

In assay [16] the target is T11, ELF5 (Homo sapiens, UniProt Q9UKW6-2 1-255).
T11 sequence: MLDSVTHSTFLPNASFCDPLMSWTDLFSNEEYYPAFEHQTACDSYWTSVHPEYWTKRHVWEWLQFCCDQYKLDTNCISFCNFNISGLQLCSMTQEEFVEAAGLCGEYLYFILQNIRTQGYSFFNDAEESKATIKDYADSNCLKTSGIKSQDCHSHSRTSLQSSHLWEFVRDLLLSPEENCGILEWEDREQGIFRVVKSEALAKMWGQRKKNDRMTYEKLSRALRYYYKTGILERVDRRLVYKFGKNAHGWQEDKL
The procedure, abridged: as §1

The target in assay [17] is T12, ETV3 (Homo sapiens, UniProt P41162-2 1-143).
T12 sequence: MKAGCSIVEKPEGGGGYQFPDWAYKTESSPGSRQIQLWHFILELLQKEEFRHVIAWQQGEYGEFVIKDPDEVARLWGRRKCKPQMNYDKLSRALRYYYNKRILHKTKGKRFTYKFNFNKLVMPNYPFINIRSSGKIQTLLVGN
The procedure, abridged: as §1

The target of assay [18] is ETV6 (Homo sapiens, UniProt P41212 1-452). The procedure, abridged:
as §1

This note sets out measurements from article PMC7862700, “An all-to-all approach to the identification of sequence-specific readers for epigenetic DNA modifications on cytosine”.

ETV1, sequence (P50549 whole entry): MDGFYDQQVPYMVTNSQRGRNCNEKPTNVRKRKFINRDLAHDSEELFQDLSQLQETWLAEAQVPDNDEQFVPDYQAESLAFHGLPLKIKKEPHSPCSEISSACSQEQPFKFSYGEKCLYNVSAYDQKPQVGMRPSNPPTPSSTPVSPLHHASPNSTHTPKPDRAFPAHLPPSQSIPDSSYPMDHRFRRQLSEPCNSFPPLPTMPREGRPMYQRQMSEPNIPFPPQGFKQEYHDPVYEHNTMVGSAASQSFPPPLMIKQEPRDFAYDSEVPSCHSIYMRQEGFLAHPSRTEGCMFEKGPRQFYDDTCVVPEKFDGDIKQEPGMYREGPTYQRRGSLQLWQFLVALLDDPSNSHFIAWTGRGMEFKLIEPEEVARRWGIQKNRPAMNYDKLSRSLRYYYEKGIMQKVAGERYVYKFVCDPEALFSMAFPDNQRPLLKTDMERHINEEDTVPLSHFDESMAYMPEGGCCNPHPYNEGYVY
ETV5, sequence (P41161 whole entry): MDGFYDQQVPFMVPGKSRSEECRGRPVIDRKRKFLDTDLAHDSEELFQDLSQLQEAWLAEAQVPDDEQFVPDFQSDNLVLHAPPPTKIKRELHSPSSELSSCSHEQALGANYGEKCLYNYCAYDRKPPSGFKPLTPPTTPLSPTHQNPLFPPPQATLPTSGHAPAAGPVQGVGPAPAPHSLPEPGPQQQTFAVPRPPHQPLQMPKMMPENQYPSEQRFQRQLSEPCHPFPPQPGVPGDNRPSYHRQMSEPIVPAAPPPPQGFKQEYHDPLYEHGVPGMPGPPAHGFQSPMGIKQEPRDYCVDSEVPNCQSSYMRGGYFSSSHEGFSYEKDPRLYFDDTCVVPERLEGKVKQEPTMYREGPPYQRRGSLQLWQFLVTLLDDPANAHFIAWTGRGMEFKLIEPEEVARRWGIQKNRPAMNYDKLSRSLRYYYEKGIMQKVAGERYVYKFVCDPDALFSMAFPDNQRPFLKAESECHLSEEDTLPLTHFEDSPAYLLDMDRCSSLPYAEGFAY
ETV6, sequence (P41212 whole entry): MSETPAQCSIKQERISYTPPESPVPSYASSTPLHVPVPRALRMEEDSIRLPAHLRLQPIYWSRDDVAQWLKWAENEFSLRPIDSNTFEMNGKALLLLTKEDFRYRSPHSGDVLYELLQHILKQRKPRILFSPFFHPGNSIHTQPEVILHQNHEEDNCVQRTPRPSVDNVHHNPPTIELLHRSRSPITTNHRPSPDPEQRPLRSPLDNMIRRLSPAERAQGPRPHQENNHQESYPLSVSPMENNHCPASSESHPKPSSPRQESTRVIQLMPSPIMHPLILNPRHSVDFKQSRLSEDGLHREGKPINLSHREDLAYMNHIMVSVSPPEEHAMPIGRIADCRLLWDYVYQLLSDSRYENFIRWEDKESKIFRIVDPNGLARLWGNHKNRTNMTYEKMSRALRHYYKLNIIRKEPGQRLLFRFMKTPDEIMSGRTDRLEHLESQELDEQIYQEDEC
SPIB, sequence (Q01892 whole entry): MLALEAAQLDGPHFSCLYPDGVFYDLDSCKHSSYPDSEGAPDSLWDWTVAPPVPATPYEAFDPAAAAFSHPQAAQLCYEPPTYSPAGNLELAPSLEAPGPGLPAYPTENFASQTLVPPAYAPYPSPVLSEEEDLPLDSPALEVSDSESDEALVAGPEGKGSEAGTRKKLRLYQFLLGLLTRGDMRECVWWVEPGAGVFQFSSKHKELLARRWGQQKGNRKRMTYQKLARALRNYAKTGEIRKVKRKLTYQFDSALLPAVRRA
ELF1, sequence (P32519 whole entry): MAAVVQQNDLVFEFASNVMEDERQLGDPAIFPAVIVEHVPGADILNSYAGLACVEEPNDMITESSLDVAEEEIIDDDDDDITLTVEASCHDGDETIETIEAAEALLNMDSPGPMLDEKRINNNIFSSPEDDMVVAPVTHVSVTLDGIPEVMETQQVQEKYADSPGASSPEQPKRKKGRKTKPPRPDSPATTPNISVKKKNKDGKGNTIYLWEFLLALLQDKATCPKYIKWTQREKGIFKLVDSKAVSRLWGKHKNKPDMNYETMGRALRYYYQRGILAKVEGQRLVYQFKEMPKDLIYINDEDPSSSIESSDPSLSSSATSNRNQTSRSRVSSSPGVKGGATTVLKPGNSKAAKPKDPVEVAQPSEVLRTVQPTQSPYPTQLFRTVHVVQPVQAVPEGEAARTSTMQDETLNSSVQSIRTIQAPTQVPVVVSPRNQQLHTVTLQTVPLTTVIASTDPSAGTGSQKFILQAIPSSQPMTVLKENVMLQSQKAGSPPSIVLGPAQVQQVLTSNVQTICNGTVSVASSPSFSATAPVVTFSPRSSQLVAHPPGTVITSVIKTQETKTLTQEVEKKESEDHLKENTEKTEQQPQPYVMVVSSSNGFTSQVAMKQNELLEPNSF

Take AGTGGT: the binding signal was 1.04 fold enrichment (6-mer frequency, TF over GST control) in assay [1]; 1.03 fold enrichment (6-mer frequency, TF over GST control) in assay [2]; 1.09 fold enrichment (6-mer frequency, TF over GST control) in [3]; 1.06 fold enrichment (6-mer frequency, TF over GST control) in assay [4]; 1.06 fold enrichment (6-mer frequency, TF over GST control) in assay [5]; 1.11 fold enrichment (6-mer frequency, TF over GST control) in assay [6]. The binding signal in assay [7] is 1.42 fold enrichment (6-mer frequency, TF over GST control); in assay [8] it was 1.22 fold enrichment (6-mer frequency, TF over GST control); in assay [9] it was 1.02 fold enrichment (6-mer frequency, TF over GST control); in assay [10], 1.14 fold enrichment (6-mer frequency, TF over GST control); in [11], 1.22 fold enrichment (6-mer frequency, TF over GST control); in assay [12], 1.02 fold enrichment (6-mer frequency, TF over GST control). The binding signal in assay [13] was 1.14 fold enrichment (6-mer frequency, TF over GST control); in assay [14] it was 1.06 fold enrichment (6-mer frequency, TF over GST control); in assay [15] it was 1.12 fold enrichment (6-mer frequency, TF over GST control); in [16], 1.14 fold enrichment (6-mer frequency, TF over GST control); in assay [17], 1.09 fold enrichment (6-mer frequency, TF over GST control); in assay [18], 1.11 fold enrichment (6-mer frequency, TF over GST control).
